Inconclusive results are not listed. Entries that show only a call come without a potency. Activity calls are given as the source filed them. Calls come from the whole dose curve; as a rule, active = well fitted curve in the direction sought with a large enough effect; inconclusive = small, poorly fitted or top-dose-only effect, or another doubt; inactive = no such curve, though single readings can be large; an effect the other way counts as inactive or inconclusive.
Legend:
[1] = qHTS assay for measurement of the activity of small molecule inhibitors on Zika virus induced Caspase-3 activity in human iPSC derived neural progenitor cells (hNPCs) (AID 1224857); note: nearly all actives have a fitted effect of over 65% in size
Summary of the method: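 Zika virus (2 FFU/cell) infection of human iPSC-derived NPCs, 6 h, following 1 h compound preincubation. Read-out: Caspase-Glo 3/7 luminescence.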

[2] = qHTS assay for measurement of the activity of small molecule inhibitors on Zika virus induced Caspase-3 activity in human astrocytoma cells (AID 1224859)
Summary of the method: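 Caspase activation in ZIKV-infected SNB-19 cells (2 FFU/cell, 6 h) measured by Caspase-Glo 3/7 luminescence after 30 min RT; compound pre-incubated 1 h; normalised to uninfected and infected controls.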

[3] = qHTS assay to identify small molecule inhibitors of chordoma cells - UCH-1 (AID 1259355); note: nearly all actives have a fitted effect of over 55% in size; note: potency is the fitted concentration of half-maximal effect; series mostly up to about 46 µM
Summary of the method: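 Seed 800 cells per well; incubate overnight at 37 C, 5% CO2. Add test compounds (15 concentrations), then the auranofin–topoisomerase-agent combination. Incubate 48hr, add CellTiter-Glo, wait 30min, read luminescence.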

[4] = qHTS assay to identify small molecule inhibitors of chordoma cells - UCH-2 (AID 1259356); note: series mostly up to about 46 µM
[5] = P-glycoprotein substrates identified in KB-8-5-11 adenocarcinoma cell line, qHTS therapeutic library screen (AID 1346987); note: nearly all actives have a fitted effect of over 65% in size; note: potency is the fitted concentration of half-maximal effect
Summary of the method: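 KB-8-5-11: colchicine-selected sub-line of KB-3-1 over-expressing P-gp; assay medium lacked colchicine. 72 h drug exposure at 37 degree C, CellTiter-Glo.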

Compound | Potency [1] | outcome [2] | Potency [3] | Potency [4] | Potency [5]
O=C(c1ccc(F)cc1)C1CCN(CCn2c(=S)[nH]c3ccccc3c2=O)CC1 | inactive | inactive | inactive | inactive | inactive
CC(C)Cc1ccc(CC(=O)O)cc1 | inactive | inactive | inactive | inactive | inactive
c1ccc(CC2=NCCN2)cc1 | inactive | inactive | inactive | inactive | inactive
Cc1cn([C@H]2C[C@H](F)[C@@H](CO)O2)c(=O)[nH]c1=O | inactive | inactive | inactive | inactive | inactive
CCC1Nc2cc(Cl)c(S(N)(=O)=O)cc2S(=O)(=O)N1 (stereo not given) | inactive | inactive | inactive | inactive | inactive
CCCCCCCCCCCCCCCCO | inactive | inactive | inactive | inactive | inactive
O=C(Nc1ncc([N+](=O)[O-])s1)c1cccs1 | inactive | inactive | 14.1 µM (active) | inactive | 16.4 µM (active)
Cc1cc(NS(=O)(=O)c2ccc(N)cc2)nc(C)n1 | inactive | inactive | inactive | inactive | inactive
O=C(CCN1CCN2CCCC2C1)N1c2ccccc2Sc2ccc(Cl)cc21 (stereo not given) | inactive | inactive | inactive | inactive | inactive
CC(C)Nc1cccnc1N1CCN(C(=O)c2cc3cc(NS(C)(=O)=O)ccc3[nH]2)CC1 | inactive | inactive | inactive | inactive | inactive
CCCCCN=C(N)N/N=C/c1c[nH]c2ccc(OC)cc12 | inactive | inactive | inactive | inactive | inactive
CCC1NC(=O)c2cc(S(N)(=O)=O)c(Cl)cc2N1 (stereo not given) | inactive | inactive | inactive | inactive | inactive
CC(=O)OCC(=O)[C@H]1CC[C@H]2[C@@H]3CCC4=CC(=O)CC[C@]4(C)[C@H]3CC[C@]12C | inactive | inactive | inactive | inactive | 7.31 µM (active)
CC1(C)OC[C@@H]2O[C@@]3(C(=O)O)OC(C)(C)O[C@H]3[C@@H]2O1 | inactive | inactive | inactive | inactive | inactive
CCNC(=O)/C=C/c1cccc(Br)c1 | inactive | inactive | inactive | inactive | inactive
CCCCN1C[C@H](O)[C@@H](O)[C@H](O)[C@H]1CO | inactive | inactive | inactive | inactive | inactive
CC1=C(C(=O)O)N2C(=O)[C@@H](NC(=O)[C@H](N)c3ccccc3)[C@H]2SC1 | inactive | inactive | inactive | inactive | inactive
O=[N+]([O-])c1cccc(S(=O)(=O)NCCNS(=O)(=O)c2cccc([N+](=O)[O-])c2)c1 | inactive | inactive | inactive | inactive | inactive

Compound | Potency [1] | outcome [2] | Potency [3] | Potency [4] | Potency [5]
Cc1c[nH]c2ccccc12 | inactive | inactive | inactive | inactive | inactive
CN(C)CCC[C@@]1(c2ccc(F)cc2)OCc2cc(C#N)ccc21 | inactive | inactive | inactive | inactive | inactive
N#CCC(=O)NN | inactive | inactive | inactive | inactive | inactive
CC(=O)Nc1ncc([N+](=O)[O-])s1 | inactive | inactive | inactive | inactive | inactive
CCCCCCCCCCCCSCCOCCO | inactive | inactive | inactive | inactive | inactive
CC(C(=O)O)c1cccc(Oc2ccccc2)c1 (stereo not given) | inactive | inactive | inactive | inactive | inactive
C[C@H]1[C@H]2CC[C@H]3[C@@H]4CC=C5C[C@@H](N(C)C)CC[C@]5(C)[C@H]4CC[C@]23CN1C | inactive | inactive | inactive | inactive | inactive
CCCCCCCCOc1ccc(C(=O)c2ccccc2)c(O)c1 | inactive | inactive | inactive | inactive | inactive
COc1cc(C(=S)N2CCOCC2)ccc1O | inactive | inactive | inactive | inactive | inactive
OCc1ccccn1 | inactive | inactive | inactive | inactive | inactive
CCOc1ccccc1C(N)=O | inactive | inactive | inactive | inactive | inactive
C#C[C@]1(O)CC[C@H]2[C@@H]3CCC4=CC(=O)CC[C@@H]4[C@H]3CC[C@@]21CC | inactive | inactive | inactive | inactive | 8.2 µM (active)
NC(=O)c1ccccc1O | inactive | inactive | inactive | inactive | inactive
Cc1cc(C)cc(OCC2CNC(=O)O2)c1 (stereo not given) | inactive | inactive | inactive | inactive | inactive
Cc1ccc(S(=O)(=O)NC(=O)NC2CCCC2)cc1 | inactive | inactive | inactive | inactive | inactive
N[C@H](C(=O)O)[C@@H](O)c1ccc(O)c(O)c1 | inactive | inactive | inactive | inactive | inactive
C[N+]12CCC(CC1)C(OC(=O)C(O)(c1ccccc1)c1ccccc1)C2 (stereo not given) | inactive | inactive | inactive | inactive | inactive

Reference: PubChem BioAssay (NCATS)
